PubChem BioAssay (EPA / NIEHS)
“And” between values parts separate entries of the source, which are not always exact repeats. Identical values can stand only once. Results filed as inconclusive are left out. Some compounds were tested as several samples or in several runs, with calls that do not always agree. The source made the active and inactive calls. The calls were made as follows, unless noted: active = hit-call score of the fitted dose curve at least 0.9, where 1 is the maximum; inactive = score below 0.9.

Tests used:
[1] = molecular target: Transcriptional activator Myb (Homo sapiens) (UniProt P10242); assay: ATG_Myb_CIS: Attagene CIS-FACTORIAL HepG2 Assay for human Myeloblastosis (Myb) Proto-Oncogene Transcription Factor (AID 2282986); conditions: HepG2 Attagene CIS-FACTORIAL Myb reporter transcription; actives raise or lower the signal
Outline: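 HepG2 cells were transiently transfected with cis-regulated multiple reporter transcription units reflecting endogenous Myb activity, then exposed to compound for 24 hours. Reporter mRNA was measured by RT-PCR with capillary electrophoresis; bidirectional fitting versus DMSO baseline.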

[2] = molecular target: Nuclear respiratory factor 1 (Homo sapiens) (UniProt Q16656); assay: ATG_NRF1_CIS: Attagene CIS-FACTORIAL HepG2 Assay for human Nuclear Respiratory Factor 1 (NRF1) Orphan Gene (AID 2282987); conditions: HepG2 NRF1 cis-element reporter, Attagene multiplex; actives raise or lower the signal
Outline: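 HepG2 cells transiently transfected with multiple reporter transcription units under cis-regulatory promoter control, so endogenous transcription-factor activity is read. After 24 h compound exposure, reporter mRNA quantified by RT-PCR, fluorescent labelling, HpaI digestion and capillary electrophoresis; bidirectional fitting versus DMSO.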

[3] = ATG_NFI_CIS: Attagene CIS-FACTORIAL HepG2 Assay for human Nuclear Factor I (NFI) (AID 2282989); conditions: HepG2 cis-regulatory reporter, NFI response element transcription; actives raise or lower the signal
Outline: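 Reporter transcription driven by endogenous transcription factors in HepG2 cells; 24 h treatment. Quantitation by labelled RT-PCR fragments on capillary electrophoresis, gain- or loss-of-signal relative to DMSO.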

[4] = molecular target: Myc proto-oncogene protein (Homo sapiens) (UniProt P01106); assay: ATG_Myc_CIS: Attagene CIS-FACTORIAL HepG2 Assay for human Myelocytomatosis (Myc) Proto-Oncogene Transcription Factor (AID 2282990); conditions: HepG2, Attagene cis-reporter transcription factor activity; actives raise or lower the signal
Outline: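 Cells of the HepG2 human liver line bear multiple cis-driven reporter transcription units. Reporter mRNA after 24 h exposure is reverse-transcribed, amplified, labelled and resolved by capillary electrophoresis, with gain- or loss-of-signal fitting relative to DMSO.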

[5] = ATG_NRF2_ARE_CIS: Attagene CIS-FACTORIAL HepG2 Assay for human Nuclear Factor Erythroid 2 Related Factor 2 (NFR2) response to Antioxidant Response Elements (ARE) (AID 2282992); conditions: HepG2 Attagene ARE/NRF2 reporter, transcription factor activity; actives raise or lower the signal
Outline: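 Using transiently transfected HepG2 cells exposed for 24 h, reporter mRNA levels were determined by RT-PCR with fluorescent primer extension and capillary electrophoresis, analysed for gain or loss of signal against DMSO.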

[6] = ATG_Oct_MLP_CIS: Attagene CIS-FACTORIAL HepG2 Assay for human Octamer-Binding Transcription Factor (Oct) (AID 2282993); conditions: HepG2 Attagene cis-factorial Oct reporter, mRNA; actives raise or lower the signal
Outline: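 Transfected HepG2 cells, 24 h treatment. Reporter mRNA quantified by RT-PCR–capillary electrophoresis; bidirectional fitting against DMSO.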

[7] = molecular target: Cellular tumor antigen p53 (Homo sapiens) (UniProt P04637); assay: ATG_p53_CIS: Attagene CIS-FACTORIAL HepG2 Assay for human p53 Transcription Factor (AID 2282994); conditions: HepG2 p53 cis-element reporter, Attagene mRNA; actives raise or lower the signal
Outline: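 In HepG2 cells, reporter transcription units under cis-regulatory promoters were transiently introduced. Following 24 h treatment, RNA was processed to labelled, digested cDNA fragments read by capillary electrophoresis; fitting was bidirectional versus DMSO.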

[8] = BSK_3C_TissueFactor: BioMAP Diversity Plus: 3C Assay for Tissue Factor Biomarker Activity (AID 2282997); conditions: BioMAP 3C HUVEC, tissue factor biomarker readout; actives raise or lower the signal
Outline: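 Readout: Tissue Factor ELISA. Cells: human primary umbilical vein endothelium. Time: 24 h after dosing. Analysis: bidirectional fit, DMSO baseline.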

[9] = BSK_3C_uPAR: BioMAP Diversity Plus: 3C Assay for Urokinase-type plasminogen activator receptor (uPAR) Biomarker Activity (AID 2282998); conditions: BioMAP 3C HUVEC, uPAR biomarker ELISA; actives raise or lower the signal
Outline: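 Readout: ELISA for surface uPAR. System: human umbilical vein endothelial primary cells, 24 h after chemical exposure. Analysis: bidirectional fit, DMSO baseline.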

[10] = BSK_3C_VCAM1: BioMAP Diversity Plus: 3C Assay for Vascular cell adhesion molecule 1 (VCAM1) Biomarker Activity (AID 2282999); conditions: BioMAP 3C HUVEC, VCAM1 ELISA, cytokine-stimulated; actives raise or lower the signal
Outline: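 Activity fitted in both directions relative to DMSO, with ELISA measurement of the surface marker on primary HUVEC (3C) at 24 h post-treatment; parallel SRB staining (0.1% SRB, TCA-fixed, 560 nm) flagged overt cytotoxicity.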

[11] = BSK_4H_Eotaxin3: BioMAP Diversity Plus: 4H Assay for Eotaxin 3 Biomarker Activity (AID 2283000); conditions: primary human endothelial cells (HUVEC); actives raise or lower the signal
Outline: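 HUVEC, 24 h post-dose, ELISA for Eotaxin-3/CCL26. Gain or loss of signal fitted bidirectionally vs DMSO baseline.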

[12] = molecular target: human Peroxisome Proliferator-activated Receptor alpha (PPARa), PPARA (gene 5465) (UniProt Q07869); assay: ATG_PPARa_TRANS: Attagene TRANS-FACTORIAL HepG2 Assay for human Peroxisome Proliferator-activated Receptor alpha (PPARa) (AID 2283001; active = hit-call score of the fitted dose curve at least 0.9, where 1 is the maximum;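 as to AC50: potency for gain of reporter signal over DMSO so agonist or activator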)
Outline: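 Transfected HepG2 cells treated with test chemical for 24 h. RNA isolated, reverse-transcribed with oligo(dT), PCR-amplified, FAM-labelled and HpaI-digested. Fragments sized by capillary electrophoresis; gain-of-signal fit relative to DMSO.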

[13] = molecular target: human Peroxisome Proliferator-activated Receptor delta (PPARd), PPARD (gene 5467) (UniProt Q03181); assay: ATG_PPARd_TRANS: Attagene TRANS-FACTORIAL HepG2 Assay for human Peroxisome Proliferator-activated Receptor delta (PPARd) (AID 2283002; active = hit-call score of the fitted dose curve at least 0.9, where 1 is the maximum)
Outline: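 Cell-based TRANS reporter: HepG2, transient MRTU transfection, 24 h exposure. Readout = reporter mRNA (RT-PCR/CE, 6-FAM). Gain-of-signal fit vs DMSO control.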

[14] = read-out: Intercellular Adhesion Molecule 1 (ICAM1), ICAM1 (gene 3383); assay: BSK_3C_ICAM1: BioMAP Diversity Plus: 3C Assay for Intercellular Adhesion Molecule 1 (ICAM1) Biomarker Activity (AID 2283003); conditions: primary human endothelial cells (HUVEC); actives raise or lower the signal
Outline: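 Using DMSO as baseline, bidirectional curve fitting was applied to ICAM-1 ELISA signals from HUVEC in the 3C system, measured 24 h after compound addition.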

[15] = molecular target: human Retinoic Acid Receptor beta (RARb), RARB (gene 5915) (UniProt P10826); assay: ATG_RARb_TRANS: Attagene TRANS-FACTORIAL HepG2 Assay for human Retinoic Acid Receptor beta (AID 2283004; active = hit-call score of the fitted dose curve at least 0.9, where 1 is the maximum)
Outline: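 HepG2 cells transiently transfected with multiplexed GAL4-UAS reporter units expressing chimeric NR–Gal4 fusions; 24 h compound exposure. Reporter mRNA quantified by RT-PCR, 6-FAM labelling, HpaI digestion and capillary electrophoresis; gain-of-signal fitted against DMSO baseline.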

[16] = molecular target: Retinoic acid receptor alpha (Homo sapiens) (UniProt P10276); assay: ATG_RARa_TRANS: Attagene TRANS-FACTORIAL HepG2 Assay for human Retinoic Acid Receptor alpha (RARa) (AID 2283005; active = hit-call score of the fitted dose curve at least 0.9, where 1 is the maximum)
Outline: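 Reporter transcripts, measured by RT-PCR with fluorescent labeling and capillary electrophoresis after 24 h dosing, reflect activity of an exogenous human RARa–GAL4 fusion in transiently transfected HepG2. Fitted for increase relative to DMSO.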

[17] = molecular target: Peroxisome proliferator-activated receptor gamma (Homo sapiens) (UniProt P37231); assay: ATG_PPARg_TRANS: Attagene TRANS-FACTORIAL HepG2 Assay for human Peroxisome Proliferator-activated Receptor-gamma (PPARg) (AID 2283007; active = hit-call score of the fitted dose curve at least 0.9, where 1 is the maximum)
Outline: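 HepG2 cells transiently transfected with multiplexed GAL4-UAS reporter units and exogenous chimeric NR-Gal4 proteins; reporter mRNA quantified after 24 h compound exposure by RT-PCR, fluorescent labelling, HpaI digestion and capillary electrophoresis; gain-of-signal fitted versus DMSO baseline.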

[18] = molecular target: Nuclear receptor subfamily 1 group I member 2 (Homo sapiens) (UniProt O75469); assay: ATG_PXR_TRANS: Attagene TRANS-FACTORIAL HepG2 Assay for human Pregnane X Receptor (PXR) (AID 2283008; active = hit-call score of the fitted dose curve at least 0.9, where 1 is the maximum)
Outline: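 Multiplexed TRANS reporter panel in HepG2; this component tracks PXR-Gal4-driven reporter mRNA after 24 h dosing, measured by RT-PCR with capillary electrophoresis fluorescence, fitted against DMSO.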

[19] = molecular target: human Retinoic Acid Receptor gamma (RARg), RARG (gene 5916) (UniProt P13631); assay: ATG_RARg_TRANS: Attagene TRANS-FACTORIAL HepG2 Assay for human Retinoic Acid Receptor gamma (RARg) (AID 2283009; active = hit-call score of the fitted dose curve at least 0.9, where 1 is the maximum)
Outline: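 Gain-of-signal relative to DMSO is reported from fluorescent capillary electrophoresis of RT-PCR reporter products. These came from HepG2 cells expressing transfected RARg-GAL4 chimeras with UAS reporters, harvested 24 h after dosing.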

[20] = BSK_3C_Proliferation: Cell Proliferation Assessment in the BioMAP Diversity Plus: 3C Assay (AID 2283006); conditions: primary human endothelial cells (HUVEC);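 as to AC50: potency may reflect either rise or fall in cell number versus DMSO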
Outline: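 Measured here: sulforhodamine B (0.1%) staining of TCA-fixed sub-confluent umbilical vein endothelial cultures 48 h post-dosing, absorbance 560 nm. DMSO served as negative control and baseline; both signal gain and loss were modelled.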

Measured: AC50

Cellular tumor antigen p53 (Homo sapiens), sequence (P04637 whole entry, looked up, the tested form may be a part): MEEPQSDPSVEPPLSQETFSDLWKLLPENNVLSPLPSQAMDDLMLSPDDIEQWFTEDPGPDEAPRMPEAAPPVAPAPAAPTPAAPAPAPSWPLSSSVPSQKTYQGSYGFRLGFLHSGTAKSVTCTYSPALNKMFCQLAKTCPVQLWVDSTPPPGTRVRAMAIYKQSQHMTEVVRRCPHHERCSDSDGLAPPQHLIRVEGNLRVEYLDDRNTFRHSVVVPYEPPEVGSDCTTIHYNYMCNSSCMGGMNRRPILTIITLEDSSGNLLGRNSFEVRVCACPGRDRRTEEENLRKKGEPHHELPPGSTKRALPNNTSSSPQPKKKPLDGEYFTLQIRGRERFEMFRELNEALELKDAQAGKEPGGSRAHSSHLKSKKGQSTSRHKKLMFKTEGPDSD
human Retinoic Acid Receptor gamma (RARg), RARG (gene 5916), sequence (P13631 whole entry, looked up, the tested form may be a part): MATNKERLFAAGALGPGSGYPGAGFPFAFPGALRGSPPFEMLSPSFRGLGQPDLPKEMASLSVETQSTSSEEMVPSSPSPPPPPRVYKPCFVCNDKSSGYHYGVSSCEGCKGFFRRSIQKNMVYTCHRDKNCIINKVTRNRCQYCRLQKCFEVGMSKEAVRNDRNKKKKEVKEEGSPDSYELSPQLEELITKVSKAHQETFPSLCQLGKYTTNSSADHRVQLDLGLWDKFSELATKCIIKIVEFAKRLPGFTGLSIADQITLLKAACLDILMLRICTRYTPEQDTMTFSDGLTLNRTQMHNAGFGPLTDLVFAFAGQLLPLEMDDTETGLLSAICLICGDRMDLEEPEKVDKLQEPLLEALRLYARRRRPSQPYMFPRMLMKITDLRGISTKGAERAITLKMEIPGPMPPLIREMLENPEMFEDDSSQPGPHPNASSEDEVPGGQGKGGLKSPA
human Peroxisome Proliferator-activated Receptor alpha (PPARa), PPARA (gene 5465), sequence (Q07869 whole entry, looked up, the tested form may be a part): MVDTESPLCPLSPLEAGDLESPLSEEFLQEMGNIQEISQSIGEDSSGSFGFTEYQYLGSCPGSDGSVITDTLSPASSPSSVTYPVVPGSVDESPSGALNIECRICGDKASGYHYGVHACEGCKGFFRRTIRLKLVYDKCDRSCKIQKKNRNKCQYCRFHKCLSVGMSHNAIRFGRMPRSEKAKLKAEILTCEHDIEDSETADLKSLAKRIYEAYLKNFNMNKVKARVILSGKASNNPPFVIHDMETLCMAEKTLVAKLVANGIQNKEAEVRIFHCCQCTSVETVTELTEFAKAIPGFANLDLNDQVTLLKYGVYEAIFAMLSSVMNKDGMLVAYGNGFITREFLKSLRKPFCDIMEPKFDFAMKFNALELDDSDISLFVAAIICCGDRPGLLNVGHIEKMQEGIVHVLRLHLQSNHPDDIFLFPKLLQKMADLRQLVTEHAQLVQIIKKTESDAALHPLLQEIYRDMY
Retinoic acid receptor alpha (Homo sapiens), sequence (P10276 whole entry, looked up, the tested form may be a part): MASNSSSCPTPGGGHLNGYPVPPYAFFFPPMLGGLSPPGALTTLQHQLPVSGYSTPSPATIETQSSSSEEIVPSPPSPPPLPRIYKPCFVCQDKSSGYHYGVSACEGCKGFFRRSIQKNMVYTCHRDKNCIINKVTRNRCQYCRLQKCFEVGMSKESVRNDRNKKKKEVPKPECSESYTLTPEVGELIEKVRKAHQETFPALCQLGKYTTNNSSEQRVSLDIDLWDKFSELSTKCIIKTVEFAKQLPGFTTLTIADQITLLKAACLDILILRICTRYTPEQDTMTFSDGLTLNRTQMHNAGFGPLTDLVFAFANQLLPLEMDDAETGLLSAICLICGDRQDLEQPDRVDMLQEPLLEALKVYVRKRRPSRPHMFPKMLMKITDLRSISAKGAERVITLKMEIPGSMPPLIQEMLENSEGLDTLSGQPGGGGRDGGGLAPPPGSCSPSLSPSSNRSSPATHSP
Nuclear respiratory factor 1 (Homo sapiens), sequence (Q16656 whole entry, looked up): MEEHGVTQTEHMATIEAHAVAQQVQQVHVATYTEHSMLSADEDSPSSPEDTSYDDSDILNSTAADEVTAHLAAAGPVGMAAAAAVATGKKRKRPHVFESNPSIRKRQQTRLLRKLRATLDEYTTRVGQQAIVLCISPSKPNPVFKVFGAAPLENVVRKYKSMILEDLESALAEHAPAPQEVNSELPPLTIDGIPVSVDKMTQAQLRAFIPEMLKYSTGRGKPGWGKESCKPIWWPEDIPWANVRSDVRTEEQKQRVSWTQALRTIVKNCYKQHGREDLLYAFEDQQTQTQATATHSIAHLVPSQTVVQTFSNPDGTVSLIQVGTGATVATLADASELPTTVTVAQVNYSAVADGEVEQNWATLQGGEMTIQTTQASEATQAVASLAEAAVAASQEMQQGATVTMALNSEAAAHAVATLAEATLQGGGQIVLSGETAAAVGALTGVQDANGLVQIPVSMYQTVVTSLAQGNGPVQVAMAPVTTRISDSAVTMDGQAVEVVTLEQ
human Retinoic Acid Receptor beta (RARb), RARB (gene 5915), sequence (P10826 whole entry, looked up, the tested form may be a part): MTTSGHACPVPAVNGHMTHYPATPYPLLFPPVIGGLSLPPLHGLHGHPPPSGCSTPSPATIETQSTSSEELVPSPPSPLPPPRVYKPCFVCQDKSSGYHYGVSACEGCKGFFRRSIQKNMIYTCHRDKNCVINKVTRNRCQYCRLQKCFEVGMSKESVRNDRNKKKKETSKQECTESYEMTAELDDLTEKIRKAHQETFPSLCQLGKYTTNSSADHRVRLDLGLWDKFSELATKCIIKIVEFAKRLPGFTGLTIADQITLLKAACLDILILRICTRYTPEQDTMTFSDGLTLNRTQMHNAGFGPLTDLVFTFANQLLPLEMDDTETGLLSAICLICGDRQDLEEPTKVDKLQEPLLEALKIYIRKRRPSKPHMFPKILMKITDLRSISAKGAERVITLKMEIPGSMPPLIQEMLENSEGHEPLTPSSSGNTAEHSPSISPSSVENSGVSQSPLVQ
Myc proto-oncogene protein (Homo sapiens), sequence (P01106 whole entry, looked up): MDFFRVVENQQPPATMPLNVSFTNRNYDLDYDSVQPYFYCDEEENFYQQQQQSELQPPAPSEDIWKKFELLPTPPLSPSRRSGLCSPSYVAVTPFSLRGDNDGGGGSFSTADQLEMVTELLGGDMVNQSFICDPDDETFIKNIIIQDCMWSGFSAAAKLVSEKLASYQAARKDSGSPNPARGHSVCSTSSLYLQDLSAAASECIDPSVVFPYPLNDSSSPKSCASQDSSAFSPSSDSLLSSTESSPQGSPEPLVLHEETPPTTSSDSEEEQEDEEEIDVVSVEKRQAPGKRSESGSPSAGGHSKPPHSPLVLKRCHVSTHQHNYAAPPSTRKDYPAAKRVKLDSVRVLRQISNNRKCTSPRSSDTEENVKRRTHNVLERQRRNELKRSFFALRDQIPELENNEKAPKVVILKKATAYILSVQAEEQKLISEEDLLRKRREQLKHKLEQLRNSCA
Transcriptional activator Myb (Homo sapiens), sequence (P10242 whole entry, looked up): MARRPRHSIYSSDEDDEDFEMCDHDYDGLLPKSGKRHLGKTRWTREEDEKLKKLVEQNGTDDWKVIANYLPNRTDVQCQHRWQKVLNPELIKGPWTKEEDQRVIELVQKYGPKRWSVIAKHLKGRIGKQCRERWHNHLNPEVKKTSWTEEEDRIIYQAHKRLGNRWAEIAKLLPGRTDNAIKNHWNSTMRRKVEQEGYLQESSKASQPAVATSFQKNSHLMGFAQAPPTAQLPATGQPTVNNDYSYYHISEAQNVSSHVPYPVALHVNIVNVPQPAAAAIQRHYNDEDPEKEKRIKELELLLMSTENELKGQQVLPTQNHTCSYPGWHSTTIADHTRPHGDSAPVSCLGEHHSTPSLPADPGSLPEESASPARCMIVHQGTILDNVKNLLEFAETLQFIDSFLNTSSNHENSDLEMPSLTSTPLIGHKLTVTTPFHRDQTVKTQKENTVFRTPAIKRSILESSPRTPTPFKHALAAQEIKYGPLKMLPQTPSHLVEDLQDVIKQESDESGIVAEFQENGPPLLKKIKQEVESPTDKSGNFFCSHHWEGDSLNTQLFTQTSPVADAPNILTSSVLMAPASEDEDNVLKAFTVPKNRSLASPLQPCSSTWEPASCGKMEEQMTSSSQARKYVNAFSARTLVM
Nuclear receptor subfamily 1 group I member 2 (Homo sapiens), sequence (O75469 whole entry, looked up, the tested form may be a part): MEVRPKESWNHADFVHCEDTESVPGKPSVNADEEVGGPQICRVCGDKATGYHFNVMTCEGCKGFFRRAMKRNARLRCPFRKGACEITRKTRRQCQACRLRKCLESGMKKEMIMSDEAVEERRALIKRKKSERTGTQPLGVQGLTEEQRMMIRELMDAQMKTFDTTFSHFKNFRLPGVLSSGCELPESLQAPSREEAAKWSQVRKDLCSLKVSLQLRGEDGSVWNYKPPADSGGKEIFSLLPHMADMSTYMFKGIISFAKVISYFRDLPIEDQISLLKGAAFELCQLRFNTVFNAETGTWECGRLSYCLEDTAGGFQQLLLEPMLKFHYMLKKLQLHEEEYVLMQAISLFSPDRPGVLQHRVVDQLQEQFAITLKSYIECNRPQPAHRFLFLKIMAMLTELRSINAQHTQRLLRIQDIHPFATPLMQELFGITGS
Peroxisome proliferator-activated receptor gamma (Homo sapiens), sequence (P37231 whole entry, looked up, the tested form may be a part): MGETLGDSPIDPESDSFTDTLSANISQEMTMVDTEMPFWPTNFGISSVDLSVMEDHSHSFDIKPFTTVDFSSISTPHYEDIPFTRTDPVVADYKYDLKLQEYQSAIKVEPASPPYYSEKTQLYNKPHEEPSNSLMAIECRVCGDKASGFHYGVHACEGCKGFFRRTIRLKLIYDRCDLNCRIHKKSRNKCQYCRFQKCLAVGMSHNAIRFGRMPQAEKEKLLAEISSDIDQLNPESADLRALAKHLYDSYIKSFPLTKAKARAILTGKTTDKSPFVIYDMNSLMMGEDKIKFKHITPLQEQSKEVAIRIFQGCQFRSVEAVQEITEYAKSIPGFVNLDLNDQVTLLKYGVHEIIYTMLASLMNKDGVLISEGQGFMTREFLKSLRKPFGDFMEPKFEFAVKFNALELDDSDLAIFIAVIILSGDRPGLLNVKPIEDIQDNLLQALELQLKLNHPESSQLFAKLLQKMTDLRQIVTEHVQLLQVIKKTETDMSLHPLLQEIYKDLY

Cc1ccc(-c2c(Cl)nc(C#N)n2S(=O)(=O)N(C)C)cc1
active: [5] 6.65 µM | [6] 11.9 µM | [8] 27.3 µM | [9] 23.9 µM | [10] 34.3 µM | [11] 15.8 µM | [17] 9.32 µM
not listed: [20]
inactive: all other assays above

COC(=O)C(C)Oc1ccc(Oc2ccc(Cl)cc2Cl)cc1 (configuration not stated)
inactive: [1] | [2] | [4] | [5] | [6] | [7] | [8] | [10] | [11] | [14] | [15] | [16] | [20] | [18] | [19]
active: [9] 25.7 µM and 20 µM and 13.3 µM | [11] 26.5 µM | [12] 17.4 µM and 17.6 µM and 17.2 µM | [17] 35.2 µM and 20.8 µM and 40 µM

CC(C)C1(C)N=C(c2nc3ccccc3cc2C(=O)O)NC1=O (configuration not stated)
not listed: [20]
inactive: all other assays above

CS/C(C)=N/OC(=O)N(C)SN(C)C(=O)O/N=C(\C)SC
active: [8] 15.9 µM | [9] 28.6 µM | [10] 24.6 µM | [11] 29.2 µM | [14] 31.6 µM
not listed: [12] | [13] | [16] | [18] | [20]
inactive: all other assays above

CON(C)C(=O)Nc1ccc(Cl)c(Cl)c1
inactive: [1] | [2] | [4] | [6] | [7] | [8] | [9] | [10] | [11] | [12] | [13] | [14] | [15] | [16] | [17] | [19]
active: [5] 27.8 µM [middle of 4 runs] | [17] 42.1 µM

CCOC(=O)CC(SP(=S)(OC)OC)C(=O)OCC (configuration not stated)
active: [5] 25.1 µM and 19.6 µM | [6] 133 µM and 24 µM | [9] 5.14 µM | [17] 14.2 µM and 25.1 µM | [18] 1.53 µM
inactive: [1] | [2] | [3] | [4] | [7] | [8] | [10] | [11] | [12] | [14] | [20] | [18]

Oc1ccccc1-c1ccccc1
active: [4] 50 µM | [5] 32.7 µM and 26.2 µM | [6] 50 µM | [17] 28.3 µM | [18] 4.15 µM
inactive: [1] | [2] | [3] | [4] | [6] | [7] | [8] | [9] | [10] | [11] | [12] | [13] | [14] | [17] | [18]

OC(c1ccc(Cl)cc1)(c1cncnc1)c1ccccc1Cl (configuration not stated)
inactive: [1] | [2] | [3] | [4] | [5] | [6] | [7] | [8] | [10] | [11] | [12] | [13] | [14] | [15] | [16] | [18] | [19]
active: [4] 12.5 µM | [5] 12.8 µM | [6] 26.3 µM | [9] 17.4 µM | [20] 25.3 µM | [17] 66.2 µM | [18] 32.8 µM

CCOC(=O)C(Cl)Cc1cc(-n2nc(C)n(C(F)F)c2=O)c(F)cc1Cl (configuration not stated)
active: [17] 50 µM
not listed: [13] | [16] | [19] | [20]
inactive: all other assays above

COc1ccc(C(c2ccc(OC)cc2)C(Cl)(Cl)Cl)cc1
inactive: [1] | [2] | [4] | [5] | [6] | [7] | [8] | [11] | [12] | [13] | [14] | [15] | [16] | [17] | [18]
active: [6] 37.6 µM | [9] 30.1 µM | [10] 31.3 µM | [20] 14.3 µM | [18] 1.11 µM and 3.62 µM and 1.47 µM
